Activity calls are given as the source filed them.
Columns and labels:
[1] = tested on: PRMT1 (protein arginine N-methyltransferase 1); assay: PRMT1 binders on small-molecule microarrays, primary screen, biochemical, small-molecule microarray, 635 nm fluorescence (AID 1088); conditions: small-molecule microarray binding, higher = more signal;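 also: binding of Prmt1 protein to compounds spotted on small-molecule microarray slides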
[2] = yeast growth modulation, basal conditions, primary screen, YJM789 clinical isolate, OD600, 24 h (AID 1089);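 also: growth of clinical yeast isolate S. cerevisiae YJM 789 seeded 1000 cells per well; test concentration not given here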; conditions: S. cerevisiae YJM789 growth, higher = more signal, called active from +8 up or from −8 down
[3] = fission yeast growth modulation, primary screen, strain 972, OD600, 24 h, no modulator (AID 1090);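 also: basal condition with compound alone and no growth modifier present; test concentration not given here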; conditions: S. pombe 972 growth, higher = more signal, called active from +8 up or from −8 down
[4] = S. cerevisiae growth modulation with rapamycin, primary screen, strain BY4716, OD600, 96 h (AID 1091); conditions: higher = more signal, called active from +8 up or from −8 down; also: test concentration not given here
[5] = biological target: Torsin-1A-interacting protein 2 (Homo sapiens) (UniProt Q8NFQ8); assay: LULL1 binders on small-molecule microarray, primary screen, cell lysate, human LULL1 lysate, 635/667 nm fluorescence (AID 1092); conditions: hLULL1 lysate binding, 635 nm fluorescence, higher = more signal;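 also: probe is lysate of COS7 cells overexpressing human LULL1; score merges per-feature 667 nm fluorescence with signal-to-noise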
Torsin-1A-interacting protein 2 (Homo sapiens), sequence (Q8NFQ8 whole entry, looked up): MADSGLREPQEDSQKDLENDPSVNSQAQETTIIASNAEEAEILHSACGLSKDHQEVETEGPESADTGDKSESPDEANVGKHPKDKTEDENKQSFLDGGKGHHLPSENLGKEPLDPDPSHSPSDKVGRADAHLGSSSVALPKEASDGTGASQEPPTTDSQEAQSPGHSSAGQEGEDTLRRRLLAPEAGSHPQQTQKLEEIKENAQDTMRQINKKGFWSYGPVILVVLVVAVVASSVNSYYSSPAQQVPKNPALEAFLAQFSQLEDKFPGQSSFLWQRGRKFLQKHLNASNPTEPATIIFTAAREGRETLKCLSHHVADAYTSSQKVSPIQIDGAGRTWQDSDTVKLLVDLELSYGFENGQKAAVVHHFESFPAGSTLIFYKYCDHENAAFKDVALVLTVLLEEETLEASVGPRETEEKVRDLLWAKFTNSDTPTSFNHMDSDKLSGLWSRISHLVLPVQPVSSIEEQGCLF

[6] = E. coli growth modulation, two-sided OD650, primary screen, E. coli filamentation project, strain DRC41, 24 h (AID 1093); conditions: OD650, 24 h, higher = more signal, called active from +8 up or from −8 down;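 also: MC1000 strain lacking acrAB efflux and sulA so SOS filamentation is blocked; test concentration not given here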
[7] = small-molecule microarray binders of probe aLefty2, primary screen, biochemical, biotinylated probe, 635/667 nm fluorescence (AID 1094); conditions: higher = more signal;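 also: score merges spot fluorescence near 667 nm with spot signal-to-noise ratio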
[8] = tested on: Noggin (protein binding on small-molecule microarray); assay: Noggin binders on small-molecule microarray, primary screen, biochemical, 635/667 nm fluorescence (AID 1095); conditions: 635 nm fluorescence, higher = more signal;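 also: score merges 667 nm feature fluorescence with signal to noise over triplicate slides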
[9] = biological target: Neurogenic locus notch homolog protein 3 (Homo sapiens) (UniProt Q9UM47); assay: NOTCH3 binders on small-molecule microarray, primary screen, biochemical, 635/667 nm fluorescence (AID 1096); conditions: NOTCH3 binding, 635 nm fluorescence, higher = more signal
Neurogenic locus notch homolog protein 3 (Homo sapiens), sequence (Q9UM47 whole entry, looked up): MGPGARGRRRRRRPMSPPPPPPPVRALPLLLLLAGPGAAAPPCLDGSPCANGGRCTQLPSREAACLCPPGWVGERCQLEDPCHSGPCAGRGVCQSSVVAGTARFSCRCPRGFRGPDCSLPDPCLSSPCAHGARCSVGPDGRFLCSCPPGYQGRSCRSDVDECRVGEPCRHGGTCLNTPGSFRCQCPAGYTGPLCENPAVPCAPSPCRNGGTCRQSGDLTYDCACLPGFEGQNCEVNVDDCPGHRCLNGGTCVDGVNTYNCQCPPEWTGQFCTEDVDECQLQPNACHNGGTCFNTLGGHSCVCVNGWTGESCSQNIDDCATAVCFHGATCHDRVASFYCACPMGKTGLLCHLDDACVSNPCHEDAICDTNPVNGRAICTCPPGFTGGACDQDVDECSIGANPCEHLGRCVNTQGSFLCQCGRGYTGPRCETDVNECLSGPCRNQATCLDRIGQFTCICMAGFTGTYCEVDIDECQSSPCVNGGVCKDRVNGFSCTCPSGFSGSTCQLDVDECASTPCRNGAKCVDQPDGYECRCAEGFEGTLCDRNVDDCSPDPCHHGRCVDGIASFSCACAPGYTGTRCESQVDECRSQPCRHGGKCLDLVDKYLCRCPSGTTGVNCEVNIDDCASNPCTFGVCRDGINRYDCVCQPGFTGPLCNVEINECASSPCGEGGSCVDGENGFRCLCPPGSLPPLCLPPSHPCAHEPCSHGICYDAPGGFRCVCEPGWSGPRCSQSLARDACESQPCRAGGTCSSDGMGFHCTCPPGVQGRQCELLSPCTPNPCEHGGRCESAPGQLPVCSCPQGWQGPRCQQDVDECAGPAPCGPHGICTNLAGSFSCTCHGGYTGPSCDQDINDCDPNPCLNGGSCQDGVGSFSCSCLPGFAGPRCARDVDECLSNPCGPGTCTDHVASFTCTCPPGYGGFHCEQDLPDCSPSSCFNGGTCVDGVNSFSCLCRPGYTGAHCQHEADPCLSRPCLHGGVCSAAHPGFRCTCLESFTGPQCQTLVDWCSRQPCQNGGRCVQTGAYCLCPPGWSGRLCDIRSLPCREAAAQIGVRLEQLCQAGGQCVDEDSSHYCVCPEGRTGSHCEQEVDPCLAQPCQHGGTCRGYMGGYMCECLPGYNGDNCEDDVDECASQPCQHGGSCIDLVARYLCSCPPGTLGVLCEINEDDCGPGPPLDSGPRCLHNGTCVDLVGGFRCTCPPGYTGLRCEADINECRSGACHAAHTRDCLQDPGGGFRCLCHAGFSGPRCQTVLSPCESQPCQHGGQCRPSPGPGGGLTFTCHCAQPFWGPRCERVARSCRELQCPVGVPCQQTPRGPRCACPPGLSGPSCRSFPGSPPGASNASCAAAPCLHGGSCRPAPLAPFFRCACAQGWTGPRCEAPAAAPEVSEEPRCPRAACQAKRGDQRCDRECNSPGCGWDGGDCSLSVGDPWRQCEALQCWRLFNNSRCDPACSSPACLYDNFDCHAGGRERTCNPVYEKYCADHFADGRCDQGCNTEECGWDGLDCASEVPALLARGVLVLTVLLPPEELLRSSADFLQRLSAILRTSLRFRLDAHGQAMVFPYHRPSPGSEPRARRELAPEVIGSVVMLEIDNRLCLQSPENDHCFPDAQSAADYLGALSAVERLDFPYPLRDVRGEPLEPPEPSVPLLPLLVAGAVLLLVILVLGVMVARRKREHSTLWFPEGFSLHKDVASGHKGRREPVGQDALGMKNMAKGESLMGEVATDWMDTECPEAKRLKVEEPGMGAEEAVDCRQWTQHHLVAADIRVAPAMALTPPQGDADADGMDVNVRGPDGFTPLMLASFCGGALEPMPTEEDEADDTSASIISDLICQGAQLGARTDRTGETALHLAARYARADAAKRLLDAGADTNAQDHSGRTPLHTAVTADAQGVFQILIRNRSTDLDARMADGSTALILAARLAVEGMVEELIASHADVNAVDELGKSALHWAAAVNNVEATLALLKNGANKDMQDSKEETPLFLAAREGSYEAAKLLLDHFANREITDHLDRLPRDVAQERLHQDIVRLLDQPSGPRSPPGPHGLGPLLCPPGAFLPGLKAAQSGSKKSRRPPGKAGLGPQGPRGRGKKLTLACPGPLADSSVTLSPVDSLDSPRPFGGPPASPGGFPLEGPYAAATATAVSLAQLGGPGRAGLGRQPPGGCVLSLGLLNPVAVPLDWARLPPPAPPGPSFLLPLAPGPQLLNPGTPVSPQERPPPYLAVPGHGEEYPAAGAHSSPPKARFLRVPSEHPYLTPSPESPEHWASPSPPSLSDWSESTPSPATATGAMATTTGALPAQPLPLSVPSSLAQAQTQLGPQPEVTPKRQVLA

[10] = small-molecule microarray binders of probe aEGFR, primary screen, biochemical, biotinylated probe, 635/667 nm fluorescence (AID 1097); conditions: higher = more signal;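 also: probe is a biotinylated anti-EGFR antibody binding compounds printed on slides; score combines fluorescence near 667 nm and signal to noise of each spot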
[11] = tested on: Plasmodium falciparum Sir2 (PF13_0152, Sir2A); assay: pfSir2 binders on small-molecule microarrays, primary screen, biochemical, small-molecule microarray, 635 nm fluorescence (AID 1098); conditions: small-molecule microarray binding, fluorescence 635 nm; higher = more signal;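 also: score merges spot fluorescence intensity with its signal-to-noise ratio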
[12] = small-molecule microarray binders of probe aDKK1, primary screen, biochemical, biotinylated probe, 635/667 nm fluorescence (AID 1099); conditions: higher = more signal;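 also: score merges 667nm spot fluorescence with signal to noise across triplicate slides; reference of the scale not given here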
[13] = small-molecule microarray binders of probe aCHRDL2, primary screen, biochemical, biotinylated probe, 635/667 nm fluorescence (AID 1100); conditions: higher = more signal
[14] = splicing luciferase reporter signal modulators, primary screen, spliceosome inhibition project, cell-based, HEK293, splice +/- reporter (AID 1101); conditions: luminescence, 24 h, higher = more signal, called active from +8 up or from −8 down;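 also: HEK293 cells carrying a splicing-competent luciferase reporter gene; test concentration not given here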
[15] = biological target: Fibroblast growth factor 10 (Homo sapiens) (UniProt O15520); assay: FGF10 binders on small-molecule microarrays, primary screen, biochemical, small-molecule microarray, 635 nm fluorescence (AID 1102); conditions: FGF10 binding, fluorescence 635 nm, higher = more signal
Fibroblast growth factor 10 (Homo sapiens), sequence (O15520 whole entry, looked up): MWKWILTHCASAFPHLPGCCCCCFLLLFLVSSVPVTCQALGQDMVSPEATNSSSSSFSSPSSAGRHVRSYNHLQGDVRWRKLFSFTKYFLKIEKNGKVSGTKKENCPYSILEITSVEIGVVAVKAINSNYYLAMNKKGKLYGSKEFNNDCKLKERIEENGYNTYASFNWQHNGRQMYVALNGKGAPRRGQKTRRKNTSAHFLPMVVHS

[16] = tested on: glycogen synthase kinase-3 (GSK3A per assay name; protocol says GSK3B); assay: GSK3 binders on small-molecule microarrays, primary screen, biochemical, small-molecule microarray, 635 nm fluorescence, GSK3A (AID 1103); conditions: small-molecule microarray binding, fluorescence 635 nm; higher = more signal; also: the record names both GSK3A and GSK3B
[17] = biological target: Epidermal growth factor receptor (Homo sapiens) (UniProt P00533); assay: EGFR binders on small-molecule microarrays, primary screen, biochemical, small-molecule microarray, 635 nm fluorescence (AID 1104); conditions: EGFR binding, higher = more signal;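 also: score merges 667 nm emission intensity with spot signal to noise over triplicate slides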
Epidermal growth factor receptor (Homo sapiens), sequence (P00533 whole entry, looked up): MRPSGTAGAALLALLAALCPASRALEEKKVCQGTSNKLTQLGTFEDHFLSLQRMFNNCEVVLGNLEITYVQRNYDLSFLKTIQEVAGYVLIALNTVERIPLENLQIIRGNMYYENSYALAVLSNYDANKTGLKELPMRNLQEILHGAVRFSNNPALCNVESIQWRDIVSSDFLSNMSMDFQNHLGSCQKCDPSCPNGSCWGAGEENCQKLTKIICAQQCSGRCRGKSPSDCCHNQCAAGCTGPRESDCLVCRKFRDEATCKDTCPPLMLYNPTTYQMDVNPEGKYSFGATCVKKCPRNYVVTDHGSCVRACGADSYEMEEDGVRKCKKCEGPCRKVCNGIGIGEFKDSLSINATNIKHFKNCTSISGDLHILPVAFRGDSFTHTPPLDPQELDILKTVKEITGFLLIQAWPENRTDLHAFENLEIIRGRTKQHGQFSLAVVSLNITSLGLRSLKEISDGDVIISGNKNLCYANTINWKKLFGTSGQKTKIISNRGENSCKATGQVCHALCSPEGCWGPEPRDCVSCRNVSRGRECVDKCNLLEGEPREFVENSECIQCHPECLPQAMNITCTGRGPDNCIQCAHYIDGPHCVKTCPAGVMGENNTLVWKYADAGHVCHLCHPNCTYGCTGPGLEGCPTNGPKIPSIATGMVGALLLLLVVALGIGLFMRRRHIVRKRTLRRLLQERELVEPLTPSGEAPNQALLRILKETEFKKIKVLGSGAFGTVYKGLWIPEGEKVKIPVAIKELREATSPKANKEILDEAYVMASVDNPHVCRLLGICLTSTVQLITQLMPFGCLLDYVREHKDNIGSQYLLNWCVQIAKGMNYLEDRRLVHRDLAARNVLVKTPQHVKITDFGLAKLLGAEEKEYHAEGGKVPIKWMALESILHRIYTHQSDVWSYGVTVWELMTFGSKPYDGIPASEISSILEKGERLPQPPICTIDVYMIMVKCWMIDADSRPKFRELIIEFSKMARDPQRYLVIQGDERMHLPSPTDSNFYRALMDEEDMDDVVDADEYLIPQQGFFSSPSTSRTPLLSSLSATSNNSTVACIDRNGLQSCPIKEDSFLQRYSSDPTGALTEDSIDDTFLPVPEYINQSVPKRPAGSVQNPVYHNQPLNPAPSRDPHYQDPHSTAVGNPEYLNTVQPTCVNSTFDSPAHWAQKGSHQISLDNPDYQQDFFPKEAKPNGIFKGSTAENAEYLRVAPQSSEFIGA

[18] = biological target: Follistatin-related protein 3 (Homo sapiens) (UniProt O95633); assay: FSTL3 binders on small-molecule microarrays, primary screen, biochemical, small-molecule microarray, 635 nm fluorescence (AID 1105); conditions: FSTL3 binding, higher = more signal;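 also: score merges emission near 667 nm and signal to noise per printed spot across three slides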
Follistatin-related protein 3 (Homo sapiens), sequence (O95633 whole entry, looked up): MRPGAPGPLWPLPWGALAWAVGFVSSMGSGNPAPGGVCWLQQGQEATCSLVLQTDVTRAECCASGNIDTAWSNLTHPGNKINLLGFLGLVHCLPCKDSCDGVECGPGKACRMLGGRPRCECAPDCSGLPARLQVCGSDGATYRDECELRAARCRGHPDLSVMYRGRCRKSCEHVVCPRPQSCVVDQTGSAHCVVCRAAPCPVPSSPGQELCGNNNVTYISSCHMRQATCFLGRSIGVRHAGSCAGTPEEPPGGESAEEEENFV

[19] = biological target: Dickkopf-related protein 1 (Homo sapiens) (UniProt O94907); assay: DKK1 binders on small-molecule microarrays, primary screen, biochemical, small-molecule microarray, 635 nm fluorescence scan (AID 1106); conditions: DKK1 binding, higher = more signal;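 also: score merges emission near 667 nm with signal to noise over three replicate slides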
Dickkopf-related protein 1 (Homo sapiens), sequence (O94907 whole entry, looked up): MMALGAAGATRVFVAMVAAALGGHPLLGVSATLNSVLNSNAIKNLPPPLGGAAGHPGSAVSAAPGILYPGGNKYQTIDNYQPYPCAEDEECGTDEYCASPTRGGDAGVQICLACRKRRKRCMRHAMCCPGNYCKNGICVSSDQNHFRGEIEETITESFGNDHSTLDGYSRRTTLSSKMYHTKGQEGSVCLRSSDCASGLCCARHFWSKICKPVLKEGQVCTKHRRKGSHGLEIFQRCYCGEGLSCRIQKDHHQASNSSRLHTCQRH

[20] = tested on: Inhibin beta A chain (activin A); assay: INHBA (activin A) binders on microarrays, primary screen, biochemical, small-molecule microarray, 635 nm fluorescence scan (AID 1107); conditions: small-molecule microarray binding, higher = more signal;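 also: mouse activin A protein probed at 4.33 µg/mL on printed slides; score merges bound-protein fluorescence near 667 nm with spot signal-to-noise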

| SMILES | composite z-score [1] | z-score [2] | z-score [3] | z-score [4] | composite z-score [5] | z-score [6] | composite z-score [7] | composite z-score [8] | composite z-score [9] | composite z-score [10] | composite z-score [11] | composite z-score [12] | composite z-score [13] | z-score [14] | composite z-score [15] | composite z-score [16] | composite z-score [17] | composite z-score [18] | composite z-score [19] | composite z-score [20] |
| --- | --- | --- | --- | --- | --- | --- | --- | --- | --- | --- | --- | --- | --- | --- | --- | --- | --- | --- | --- | --- |
| O=C(NCC(O)CO)[C@@]1(CCS(=O)(=O)c2ccccc2)N=C(c2ccc(OCCCO)cc2)O[C@H]1c1ccccc1 (stereo not given in full) | 0.845 | -0.717 (inactive) | -0.908 (inactive) | -0.163 (inactive) | 3.56 | -0.328 (inactive) | 0.471 | -0.562 | -0.196 | 0.144 | 1.11 | 1.27 | 0.985 | -0.809 (inactive) | 0.303 | 0.235 | -0.928 | -0.555 | -1.1 | 0.801 |
| COC(=O)C[C@H]1O[C@@]2(C[C@@H]1[Si](C)(C)C)C(=O)N(C)c1ccccc12 | 0.447 | -2.53 (inactive) | -2.4 (inactive) | -1.5 (inactive) | 1.2 | 1.62 (inactive) | -0.15 | 0.297 | 0.764 | 0.0747 | 0.0786 | -0.251 | -0.52 | -0.662 (inactive) | 0.955 | 0.59 | 0.559 | 0.612 | 0.525 | -1.08 |
| O=C1O[C@@H](c2ccccc2)[C@@H](c2ccccc2)N2[C@@H](c3ccc(OCCO)cc3)[C@]3(C(=O)Nc4ccc(C#CC5(O)CCCCCC5)cc43)[C@@H](C(=O)Nc3nc4ccccc4s3)[C@H]12 | 1.55 | 2.44 (inactive) | 1.19 (inactive) | 2.78 (inactive) | 2.96 | 0.799 (inactive) | 0.0769 | 1.18 | 1.07 | 0.191 | 0.943 | 0.552 | 0.662 | -0.102 (inactive) | 1.39 | 1.31 | 0.533 | 1.38 | 0.553 | 0.541 |
| CC(C)(C)OC(=O)CC[C@@]1(C(=O)NCCN2CCOCC2)N=C(c2ccc(OCCCO)cc2)O[C@@H]1c1ccccc1CN=[N+]=[N-] | 1.09 | -0.865 (inactive) | 0.258 (inactive) | -1.3 (inactive) | 2.96 | -1.07 (inactive) | -0.0152 | 0.167 | 0.461 | -0.0479 | 1.49 | 0.455 | 0.454 | -0.268 (inactive) | 0.08 | 0.139 | -0.088 | -0.205 | -0.45 | 0.67 |
| O=C1O[C@@H](c2ccccc2)[C@@H](c2ccccc2)N2[C@@H](c3ccc(OCCO)cc3)[C@]3(C(=O)Nc4ccc(C#CCCO)cc43)[C@@H](C(=O)O)[C@H]12 | 1.53 | 0.659 (inactive) | 0.799 (inactive) | -0.261 (inactive) | 2.68 | 0.543 (inactive) | 1.03 | 1.31 | 1.04 | 0.853 | 1.81 | 0.416 | 1.17 | 0.362 (inactive) | 1.41 | 0.746 | 0.702 | 0.988 | 0.151 | 1.34 |
| C=C(CCCC)/C(=C/C[C@@H](OC(C)=O)c1ccc(CO)o1)c1cnc2ccccc2c1 | 1.54 | 1.5 (inactive) | -0.57 (inactive) | 0.824 (inactive) | 1.92 | 0.688 (inactive) | -0.11 | 1.57 | 1.11 | -0.0007 | 1.08 | -0.282 | -0.428 | 0.179 (inactive) | 1.46 | 1.3 | 0.533 | 1.4 | 0.768 | 1.05 |
| C=C(CCCC)/C(=C/C[C@H](OC(C)=O)c1cccc(OCCO)c1)c1cnc2ccccc2c1 | 0.12 | 1.94 (inactive) | 0.924 (inactive) | 1.32 (inactive) | -0.0488 | 0.442 (inactive) | -0.116 | -0.271 | 0.0799 | -0.169 | 0.989 | -0.149 | -0.0497 | -0.142 (inactive) | -0.252 | -0.31 | 0.228 | 0.234 | 0.0193 | 1.83 |
| COc1ccc([Si](C)(C)[C@@H]2[C@@H](CC(=O)N3CCC[C@H]3CO)O[C@]3(C(=O)N(Cc4ccc(N5CCOC5=O)cc4)c4ccccc43)[C@H]2C)cc1 | 1.45 | -3.35 (inactive) | -1.13 (inactive) | -0.356 (inactive) | 2.72 | 0.985 (inactive) | -0.242 | 1.46 | 0.912 | -0.188 | 1.4 | -0.3 | 0.135 | -1.58 (inactive) | 0.25 | 0.946 | -0.0626 | 0.388 | 0.366 | 0.0014 |
| COC(=O)C(CC#Cc1ccc2c(c1)[C@]1(C(=O)N2)[C@H](c2ccccc2OCCO)N2[C@H](c3ccccc3)[C@H](c3ccccc3)OC(=O)[C@H]2[C@@H]1C(=O)N1CCc2cc(OC)c(OC)cc2C1)C(=O)OC | 1.53 | 2.1 (inactive) | 1.13 (inactive) | 4.27 (inactive) | 3.01 | 0.463 (inactive) | -0.174 | 1.08 | 1.09 | 0.0355 | 1.56 | 0.0978 | 0.048 | -0.795 (inactive) | 0.71 | 1.3 | 1.02 | 1.26 | 0.882 | 0.279 |
| CN1C(=O)C2C(C1=O)C1C=C(CCCO)C2C(C2CC2)N1Cc1cccc(OC(F)(F)F)c1 (stereo not given) | 1.34 | -1.07 (inactive) | -1.58 (inactive) | -1.15 (inactive) | 3.17 | 0.179 (inactive) | -0.224 | -0.0767 | 0.203 | -0.144 | 1.79 | -0.656 | 0.512 | -0.511 (inactive) | -0.268 | 0.393 | -0.783 | 0.0703 | -0.521 | 0.722 |

Reference: PubChem BioAssay
